Assay outcomes from PubChem BioAssay.
In the library only some 6.9% were active in any assay of this set; here they are far more common.
HP1b binding inh: blocks HP1-beta chromodomain binding to methylated histone tails; Potency, µM (highest dose often 114 µM), most hits filed as inhibitors; AlphaScreen HP1-beta / biotin-H3K9me3 peptide binding; hit rate 0.56% among 390,000; AID 540317; P83916; note: nearly all actives have a fitted effect of over 70% in size
Target sequence (P83916 whole entry, looked up): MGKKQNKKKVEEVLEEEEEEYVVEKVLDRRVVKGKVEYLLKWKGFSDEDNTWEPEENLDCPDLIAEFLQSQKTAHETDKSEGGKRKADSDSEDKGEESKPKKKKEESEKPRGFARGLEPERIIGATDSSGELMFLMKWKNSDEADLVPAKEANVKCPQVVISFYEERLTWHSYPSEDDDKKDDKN
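AlphaScreen: HP1-beta (50 nM) preformed 30 min with biotin-H3(1-18)K9me3 peptide (50 nM) in PBS pH 7.4, 0.01% Tween-20. Compound added for 30 min at RT, then streptavidin donor/nickel chelate acceptor beads (10 ug/mL) for 30 min.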
BAZ2B inh: inhibitors of human BAZ2B bromodomain | hit rate 4.4% among 360,000 | Potency, µM (top dose mostly 114 µM), hits mostly inhibitors | AlphaScreen BAZ2B-H3K14Ac peptide displacement | Q9UIF8; note: nearly all actives have a fitted effect of over 60% in size
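In this displacement format the biotinylated H3(5-23) peptide acetylated at Lys14 serves as ligand at 50 nM, with BAZ2B at 50 nM in PBS pH 7.4 containing 0.01% Tween-20. Donor and acceptor beads are 10 ug/mL final.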
L3MBTL1 block: inhibitors of human L3MBTL1; Q9Y468; AlphaScreen L3MBTL1–H3K9me1 peptide binding; Potency, µM (top dose mostly 57.1 µM), hits mostly inhibitors; hit rate 0.66% among 230,000; note: nearly all actives have a fitted effect of over 60% in size
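Displacement of a biotinylated histone H3(1-15) peptide monomethylated at Lys9 (75 nM) from L3MBTL1 (50 nM) was measured by AlphaScreen after a 30 min room-temperature compound incubation; cefsulodin titration served as intraplate control.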
VDR inh: blocks the human vitamin D receptor. P11473. VDR-SRC2-3 peptide fluorescence polarization, 2 h. Potency, µM, most hits filed as inhibitors. hit rate 0.93% among 400,000. AID 504847
Target sequence (P11473 whole entry, looked up): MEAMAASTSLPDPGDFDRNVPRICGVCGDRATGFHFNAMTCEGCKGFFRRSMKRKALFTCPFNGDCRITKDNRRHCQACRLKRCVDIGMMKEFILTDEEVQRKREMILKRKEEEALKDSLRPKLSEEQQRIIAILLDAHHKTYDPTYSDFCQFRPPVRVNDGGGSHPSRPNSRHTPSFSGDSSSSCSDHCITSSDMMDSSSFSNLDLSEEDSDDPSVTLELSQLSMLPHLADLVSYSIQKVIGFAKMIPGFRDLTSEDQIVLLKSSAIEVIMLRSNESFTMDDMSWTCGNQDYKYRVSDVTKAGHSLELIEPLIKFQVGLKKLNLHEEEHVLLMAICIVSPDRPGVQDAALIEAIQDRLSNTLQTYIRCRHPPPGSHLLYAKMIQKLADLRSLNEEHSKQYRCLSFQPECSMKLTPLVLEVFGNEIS
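Compounds are added to VDR with labelled SRC2-3 coactivator peptide and held 2 h at room temperature. Inhibition of the VDR–peptide interaction is then read as a change in fluorescence polarization.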
JMJD2A Tudor: blocks the human JMJD2A Tudor domain | O75164 | AlphaScreen JMJD2A-Tudor / H3K4me3 peptide binding | Potency, µM (titrated, usually from 114 µM), actives largely listed as inhibitors | hit rate 4.4% among 390,000 | AID 504339; note: nearly all actives have a fitted effect of over 50% in size
PLK1 PBD inh: inhibitors of human PLK1 polo-box domain binding. AID 720504. Plk1 PBD binding of FITC phosphopeptide, fluorescence polarization. P53350. hit rate 2.8% among 360,000. Potency, µM, usual class: inhibitors; note: series mostly up to about 57 µM; nearly all actives have a fitted effect of over 65% in size
Hits are given with their value; - = inactive; ? = inconclusive; . = no result given; [ ] = remark or other dose. Calls come from the whole dose curve; as a rule, active = well fitted curve in the direction sought with a large enough effect; inconclusive = small, poorly fitted or top-dose-only effect, or another doubt; inactive = no such curve, though single readings can be large; an effect the other way counts as inactive or inconclusive.

SMILES | HP1b binding inh | BAZ2B inh | L3MBTL1 block | VDR inh | JMJD2A Tudor | PLK1 PBD inh
COc1ccc2c(C)c(CC(=O)N3CCN(C(=O)C4COc5ccccc5O4)CC3)c(=O)oc2c1C (stereo not drawn) | - | - | . | ? | 17.8µM | 3.36µM
Cc1ccc(-c2csc(N/N=C/c3ccco3)n2)cc1 | - | ? | - | - | 50µM | -
C#CCOCCOCCOCCNc1nc(N2CCN(C(=O)[C@H](CC(N)=O)n3cc(C(N)[C@H](C)CC)nn3)CC2)nc(N2CCN(C(=O)[C@H](CC(N)=O)n3cc(C(N)[C@@H](C)CC)nn3)CC2)n1 (stereo partly drawn) | - | . | - | - | 22µM | -
O=C(NCCCNC(=O)c1ccc(-c2cccc(Cl)c2)o1)c1cnccn1 | - | - | . | - | - | -
COc1cccc(C(=O)N2CCOCC2)c1 | - | - | ? | - | - | -
CCC(C)/C(C)=N/NC(=O)c1ccc(COc2ccc(Cl)c(C)c2)cc1 (stereo not drawn) | - | - | - | - | - | -
Cc1cccc(C)c1OCC(=O)N(Cc1ccc(Cl)cc1)CC1CCCO1 (stereo not drawn) | - | - | . | - | - | .
CC12CCC(C(=O)N(CCCN3CCN(Cc4ccccc4)CC3)C1=O)C2(C)C (stereo not drawn) | - | 50µM | - | - | ? | -
COc1ccc(/C=C/C(=O)Nc2nnc(C(C)C)s2)cc1OC | - | - | . | - | - | -
CCCOc1ccc(OC(=O)c2ccc(-c3ccc(CCC)cn3)cc2)cc1 | - | - | . | - | - | .
Cn1c(O)c(C2=c3ccccc3=NC2=O)[nH]c1=S | - | ? | - | - | - | -
O=C(CNCC1CCCCC1)Nc1ccc(N2CCCCC2)cc1 | . | 28µM | ? | . | . | .
CCC(=O)c1c(OCc2ccccc2)ccc2c(C)cc(=O)oc12 | . | - | . | . | . | .
CCC(CC)C(=O)c1c[nH]c(C(=O)N2CCN(c3ccccc3)CC2)c1 | - | - | - | - | - | -
COc1ccc(CNCc2ccc(C(F)(F)F)cc2)cc1OC | - | - | - | - | 89µM | -
Oc1ccccc1/C=N/Nc1cc(N2CCCC2)nc(N2CCCC2)n1 | ? | 25µM | ? | - | 28µM | -
CCOc1ccccc1N1CCN(C(=O)c2ccc3[nH]c4c(c3c2)CCCC4)CC1 | ? | 40µM | - | ? | 45µM | -
CCC1CCC(N2CCN(c3ccc([N+](=O)[O-])cc3)CC2)CC1 (stereo not drawn) | - | 70.8µM | - | - | ? | -
Cn1c(=O)c(Nc2ccc(Cl)cc2)c2c3c(cccc31)C(=O)c1ccccc1-2 | ? | ? | . | - | -[11.4 µM] | 13µM
CCOc1ccc(NC(=O)CSc2nc(-c3cccc(Cl)c3)nc3c2Cc2c(CO)cnc(C)c2O3)cc1 | - | - | . | - | - | .
CC(c1n[nH]c(=S)n1-c1ccccc1)N1CCCCC1 (stereo not drawn) | - | - | - | - | 7.1µM | -
COc1ccccc1-c1c(C(F)(F)F)oc2c(CN3CCCCC3C)c(O)ccc2c1=O (stereo not drawn) | - | - | . | - | - | .
Cc1ccc(Nc2nnc(SCC(=O)c3ccc(Br)s3)s2)c(C)c1 | - | - | - | - | - | -
Cc1cccc(NC(=O)CCS(=O)(=O)c2ccc3c(c2)NC(=O)CS3)n1 | - | - | . | ? | ? | 29.9µM
Cc1ccc(CN2CCCN(C)CC2)c(C)c1 | ? | 56.2µM | - | 79.4µM | 3.16µM | 18.9µM
SMILES | HP1b binding inh | BAZ2B inh | L3MBTL1 block | VDR inh | JMJD2A Tudor | PLK1 PBD inh
CC(=O)Nc1cccc(/C(C)=N/Nc2ccc(S(=O)(=O)Nc3ccccc3C(=O)O)cc2[N+](=O)[O-])c1 | ? | . | . | ? | 35µM | 24µM
COc1ccc(/C=N/NC(=O)c2[nH]c3ccc(Br)cc3c2-c2ccccc2)c(C(=O)O)c1OC | - | 50µM | - | - | ? | ?
O=[N+]([O-])c1ccc(Cl)c2c1C1C=CCC1C(c1ccccn1)N2 (stereo not drawn) | ? | 45µM | ? | ? | 40µM | -
O=[N+]([O-])c1cccc(S(=O)(=O)c2ccc(NCCO)c([N+](=O)[O-])c2)c1 | ? | - | - | ? | 14µM | 13µM
Cc1cc(-c2ccccc2)nc2cc(C(=O)NCc3ccco3)nn12 | - | 50.1µM | . | ? | ? | -
COC(=O)CN1C(=O)CSc2ccc(S(=O)(=O)Nc3ccc(Cl)cc3C)cc21 | - | - | . | - | - | .
O=S(=O)(CCc1ccccc1)c1nc2ccccc2s1 | . | . | . | - | . | .
O=C(c1ccc(NC2=NC3CS(=O)(=O)CC3S2)cc1)N1CCN(c2ccccc2)CC1 (stereo not drawn) | - | - | - | - | - | -
CN(C1CCCCC1)S(=O)(=O)c1ccc2c(c1)c(=O)c(C(=O)NCc1ccccc1Cl)cn2C | - | . | . | - | - | .
COc1ccc(NC(=S)NC(NC(=O)C(C)C)C(Cl)(Cl)Cl)c([N+](=O)[O-])c1 (stereo not drawn) | ? | - | - | - | - | 27µM
Cc1ccc2cc3cc(C(=O)NCCCN4CCCC4=O)oc3nc2c1 | - | - | . | - | - | -
Cc1ccc(S(=O)(=O)N[C@H](C(=O)Oc2ccc3c(C(F)(F)F)cc(=O)oc3c2)c2ccccc2)cc1 | - | - | - | ? | 28.2µM | ?
Cc1cc2nc(C)c(=O)n(C)c2cc1C | - | - | - | ? | 35µM | 13µM
O=C(Nc1cccnc1)c1cc(-c2ccc(Cl)c(Cl)c2)on1 | - | - | . | - | - | -
COc1ccc(Cl)cc1S(=O)(=O)NC(C)C(=O)NCc1ccc2c(c1)OCO2 (stereo not drawn) | - | - | . | ? | 50.1µM | 23.8µM
COc1ccc(/C=N/n2cnc3c([nH]c4ccccc43)c2=O)cc1CO | - | - | . | ? | -[11.4 µM] | 11µM
Cc1ccccc1CNC1CCCCC1 | - | - | - | - | - | ?
COc1ccccc1Nc1nc2c(S(=O)(=O)c3ccc(C(C)C)cc3)nnn2c2ccsc12 | - | - | . | - | - | .
CN1CC[C@@]2(CCCN(C(=O)c3cccn3C)C2)C1 | . | . | . | - | . | .
Cc1ccccc1NC(=S)N(Cc1ccccn1)Cc1ccccc1Cl | - | - | - | - | - | -
O=C(CSc1nnc(-c2ccc(Br)cc2)n1-c1ccccc1)c1ccccc1 | - | - | . | - | - | .
CCc1ccc(-n2nc(CO)c(C(=O)NC(C)c3ccc(Cl)cc3)n2)cc1 (stereo not drawn) | - | - | . | - | - | .
COc1ccc(NC(=S)N(CCN(C)C)C(C)c2ccco2)cc1Cl (stereo not drawn) | - | - | - | - | ? | 23.8µM
CCn1c(C)c(CS(=O)(=O)c2ccccc2)[nH]c1=O | 10µM | - | . | ? | 22.4µM | 3.36µM
COc1ccc(CC(NC(C)=O)C(=O)NC2CCN(C(=O)C3CCCCC3)CC2)cc1OC (stereo not drawn) | - | - | . | - | - | -
OCCN(Cc1ccccc1)Cc1ccc(C(F)(F)F)cc1 | 16µM | ? | . | - | 7.9µM | -
C/C(=N/NC(=O)C1CCCCC1)c1ccc([N+](=O)[O-])cc1 | - | - | - | - | - | -
Cc1ncc(CO)c(/C=N/NC(=O)c2cc3c(s2)CCCC3)c1O | - | 50.1µM | ? | - | 56.2µM | -
CNc1ncnc2c1cnn2-c1ccc(C)c(C)c1 | - | - | . | - | - | .
